Test results reported in PubChem BioAssay (Tox21).
“And” between values parts separate entries of the source, which are not always exact repeats. Identical values can stand only once. Inconclusive results are not listed. Where a call stands in place of a potency, no number is given. Where a structure was tested more than once in an assay, its records may differ in their call. The source made the active and inactive calls. Calls follow the shape of the dose curve; as a rule, active = well fitted curve in the direction sought with a large enough effect in the repeat runs; inconclusive = weak or mixed curves; inactive = no such curve, though single readings can be large; an effect the other way counts as inactive or inconclusive.

Assay: Human pregnane X receptor (PXR) small molecule agonists, qHTS cell viability counter screen (AID 1346977); also: nearly all actives have a fitted effect of over 50% in size; also: potency is read from the fitted curve at half-maximal effect
Conditions: PXR-Luc HepG2 viability, CellTiter-Fluor, 24 h; series mostly up to 92.4 µM; activity change, negative = cytotoxicity: at the top concentration
How it was run: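 Viability counter screen: CellTiter-Fluor signal in PXR-Luc HepG2 cells, 24hr compound exposure, 37C, 5% CO2.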

| Structure (SMILES) | Potency | activity change, negative = cytotoxicity |
| --- | --- | --- |
| O=C/C=C/c1ccccc1 | inactive |  |
| CNC(=O)O/N=C(\SC)C(=O)N(C)C | inactive |  |
| Nc1ccc(N)cc1 | 54.5 µM (active) and inactive |  |
| Cc1cccc(N)c1 | inactive |  |
| C=C(C)C(=O)OCC(CC)CCCC (stereo not drawn) | inactive |  |
| CNC(=O)O/N=C/C(C)(C)S(C)=O (stereo not drawn) |  | -0.237% (inactive) |
| C[C@]12CC[C@H](O)CC1=CC[C@@H]1[C@@H]2CC[C@]2(C)C(=O)CC[C@@H]12 | inactive |  |
| C=CCN=C=S | inactive |  |

Assay: Caspase-3/7 induction in HepG2 cells by small molecules, qHTS assay (AID 1346978); also: nearly all actives have a fitted effect of over 15% in size
Conditions: HepG2 caspase-3/7 activation, Caspase-Glo luminescence, 17 h; series mostly up to 92.4 µM; caspase activation: at the top concentration
How it was run: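 Caspase-3/7 induction was measured by Caspase-Glo 3/7 luminescence (30 min, room temperature) after a 17 hr compound exposure of wild-type HepG2 cells seeded at 2,000 per well and pre-incubated 5 hr.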

| Structure (SMILES) | outcome |
| --- | --- |
| CCCCCCCCCCCCCCCCCC(=O)O | inactive |
| CN1C(=O)CCS(=O)(=O)C1c1ccc(Cl)cc1 (stereo not drawn) | inactive |
| CC[N+](=O)[O-] | inactive |
| [N-]=[N+]=CC(=O)OC[C@H](N)C(=O)O | inactive |
| CCOP(=S)(OCC)Oc1cc(C)nc(C(C)C)n1 | inactive |
| Nc1ncc([N+](=O)[O-])s1 | inactive |
| C/C=C/c1ccc2c(c1)OCO2 | inactive |
| Clc1cnc(Oc2ccc(Oc3ncc(Cl)cc3Cl)cc2)c(Cl)c1 | inactive |
| CN(C)NC(=O)CCC(=O)O | inactive |
| COC(=O)Nc1cccc(OC(=O)Nc2cccc(C)c2)c1 | inactive |
| Nc1ccc([As](=O)(O)O)cc1 | inactive |
| CCSC(=O)N1CCCCCC1 | inactive |
| O=C(O)C1C(C(=O)O)C2(Cl)C(Cl)=C(Cl)C1(Cl)C2(Cl)Cl (stereo not drawn) | inactive |
| NNc1ccccc1 | inactive |
| C=CC(=O)OCC(CC)CCCC (stereo not drawn) | inactive |
| CC(=O)C1CCOC1=O (stereo not drawn) | inactive |
| OCC(O)CCl (stereo not drawn) | inactive |
| Cc1ccc(N)cc1 | inactive |
| Oc1ccc(Cl)cc1 | inactive |
| Nc1cccc(Cl)c1 | inactive |
| Cc1cc(Cl)ccc1OC(C)C(=O)O (stereo not drawn) | inactive |
| Oc1c(Br)cc(Br)cc1Br | inactive |
| Cc1ccccc1N | inactive |
| O=C/C=C/c1ccccc1 | inactive |
| CNC(=O)O/N=C(\SC)C(=O)N(C)C | inactive |
| Nc1ccc(N)cc1 | inactive |
| C=C(C)C(=O)OCC(CC)CCCC (stereo not drawn) | inactive |
| CNC(=O)O/N=C/C(C)(C)S(C)=O (stereo not drawn) | inactive |
| C[C@]12CC[C@H](O)CC1=CC[C@@H]1[C@@H]2CC[C@]2(C)C(=O)CC[C@@H]12 | inactive |
| C=CCN=C=S | inactive |

Assay: Caspase-3/7 induction in CHO-K1 cells by small molecules, qHTS cell viability counter screen (AID 1346979); also: nearly all actives have a fitted effect of over 35% in size; also: potency is read from the fitted curve at half-maximal effect
Conditions: CellTiter-Fluor fluorescence, 17 h; series mostly up to 92.4 µM; activity change, negative = cytotoxicity: at the top concentration
How it was run: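 Viability readout by fluorescence (CellTiter-Fluor) on wild-type CHO-K1 cells exposed for 16hr at 37C and 5% CO2 to compounds delivered in DMSO; reagent incubated 1hr before reading.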

| Structure (SMILES) | Potency | activity change, negative = cytotoxicity |
| --- | --- | --- |
| CCCCCCCCCCCCCCCCCC(=O)O | inactive |  |
| CN1C(=O)CCS(=O)(=O)C1c1ccc(Cl)cc1 (stereo not drawn) | inactive |  |
| CC[N+](=O)[O-] | inactive |  |
| [N-]=[N+]=CC(=O)OC[C@H](N)C(=O)O | inactive |  |
| CCOP(=S)(OCC)Oc1cc(C)nc(C(C)C)n1 | inactive |  |
| Nc1ncc([N+](=O)[O-])s1 | 30.9 µM (active) and inactive |  |
| C/C=C/c1ccc2c(c1)OCO2 |  | 6.52% (inactive) |
| Clc1cnc(Oc2ccc(Oc3ncc(Cl)cc3Cl)cc2)c(Cl)c1 | inactive |  |
| CN(C)NC(=O)CCC(=O)O | inactive |  |
| COC(=O)Nc1cccc(OC(=O)Nc2cccc(C)c2)c1 | inactive |  |
| Nc1ccc([As](=O)(O)O)cc1 | inactive |  |
| CCSC(=O)N1CCCCCC1 | inactive |  |
| O=C(O)C1C(C(=O)O)C2(Cl)C(Cl)=C(Cl)C1(Cl)C2(Cl)Cl (stereo not drawn) | inactive |  |
| NNc1ccccc1 | inactive |  |
| C=CC(=O)OCC(CC)CCCC (stereo not drawn) | inactive |  |
| CC(=O)C1CCOC1=O (stereo not drawn) | inactive |  |
| OCC(O)CCl (stereo not drawn) | inactive |  |
| Cc1ccc(N)cc1 | inactive |  |
| Oc1ccc(Cl)cc1 | inactive |  |
| Nc1cccc(Cl)c1 | inactive |  |
| Oc1c(Br)cc(Br)cc1Br | inactive |  |
| Cc1ccccc1N | inactive |  |
| O=C/C=C/c1ccccc1 | inactive |  |
| CNC(=O)O/N=C(\SC)C(=O)N(C)C | inactive |  |
| Nc1ccc(N)cc1 | 48.8 µM (active) and 54.5 µM (active) |  |
| Cc1cccc(N)c1 | inactive |  |
| C=C(C)C(=O)OCC(CC)CCCC (stereo not drawn) | inactive |  |
| CNC(=O)O/N=C/C(C)(C)S(C)=O (stereo not drawn) | 49.2 µM (active) and inactive |  |
| C[C@]12CC[C@H](O)CC1=CC[C@@H]1[C@@H]2CC[C@]2(C)C(=O)CC[C@@H]12 |  | -13.5% [at 42.5 µM] (inactive) |
| C=CCN=C=S | inactive |  |
